Results filed as inconclusive are left out. Some compounds were tested as several samples or in several runs, with calls that do not always agree. Activity calls are given as the source filed them. How the source made its calls, unless noted: active means hit-call score of the fitted dose curve at least 0.9, where 1 is the maximum; inactive means score below 0.9.
Columns and labels:
[1] = read-out: Interleukin-8 (IL8), CXCL8 (gene 3576); experiment: BSK_3C_IL8: BioMAP Diversity Plus: 3C Assay for Interleukin-8 (IL8) Biomarker Activity (AID 2283020); conditions: primary human endothelial cells (HUVEC); actives raise or lower the signal
Method in brief: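 Primary human umbilical vein endothelial cells (3C system) were exposed to test chemical for 24 h, then IL-8 was quantified by ELISA. Responses were fitted bidirectionally against DMSO vehicle as baseline.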

[2] = read-out: Monokine induced gamma interferon (MIG), CXCL9 (gene 4283); experiment: BSK_3C_MIG: BioMAP Diversity Plus: 3C Assay for Monokine induced gamma interferon (MIG) Biomarker Activity (AID 2283021); conditions: primary human endothelial cells (HUVEC); actives raise or lower the signal
Method in brief: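 Primary human umbilical vein endothelial cells in the 3C system were exposed to chemical for 24 h, after which MIG was quantified by ELISA. Activity was fitted bidirectionally against DMSO as negative control and baseline.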

[3] = BSK_3C_SRB: Viability Assessment in the BioMAP Diversity Plus: 3C Assay (AID 2283023); conditions: primary human endothelial cells (HUVEC);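 further: fitted both ways against DMSO so a hit may be signal rise or drop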
Method in brief: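 Human umbilical vein endothelial cells in the 3C system, treated 24 h. Total protein measured by 0.1% sulforhodamine B staining after 10% TCA fixation, read at 560 nm; bidirectional fit versus DMSO.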

[4] = read-out: Matrix Metallopeptidase 1 (MMP1), MMP1 (gene 4312); experiment: BSK_BE3C_MMP1: BioMAP Diversity Plus: BE3C Assay for Matrix Metallopeptidase 1 (MMP1) Biomarker Activity (AID 2283024); conditions: primary human bronchial epithelial cells; actives raise or lower the signal
Method in brief: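 Primary human bronchial epithelial cells were dosed with test chemicals, and MMP1 levels were measured by ELISA 24 h later. Data were fitted bidirectionally against DMSO as the negative control and activity baseline.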

[5] = BSK_3C_Vis: BioMAP Diversity Plus: 3C Assay for Morphology Visualization (AID 2283025); conditions: primary human endothelial cells (HUVEC);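 further: fitted both ways so gain or loss versus DMSO counts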
Method in brief: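 Human umbilical vein endothelial cells in the 3C system were imaged by light microscopy 24 h after chemical dosing to record cell morphology. Activity was fitted bidirectionally against DMSO as negative control and baseline; the endpoint serves as a background control.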

[6] = read-out: Pselectin, SELP (gene 6403); experiment: BSK_4H_Pselectin: BioMAP Diversity Plus: 4H Assay for Pselectin Biomarker Activity (AID 2283026); conditions: primary human endothelial cells (HUVEC); actives raise or lower the signal
Method in brief: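 Primary human umbilical vein endothelial cells were exposed to test chemical for 24 h, then cell-surface P-selectin was quantified by ELISA. Activity was fitted bidirectionally against DMSO as negative control and baseline.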

[7] = BSK_4H_SRB: Viability Assessment in the BioMAP Diversity Plus: 4H Assay (AID 2283027); conditions: primary human endothelial cells (HUVEC);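 further: cells exposed to compound for 24 h before staining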;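 on AC50: curves fitted both ways versus DMSO so AC50 may be loss or gain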
Method in brief: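 Human umbilical vein endothelial cells were dosed with chemical and, after 24 h, fixed with 10% TCA, stained with 0.1% sulforhodamine B, and read at 560 nm to give total protein as a cytotoxicity measure. Bidirectional fitting relative to DMSO control.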

[8] = BSK_BE3C_SRB: Viability Assessment in the BioMAP Diversity Plus: BE3C Assay (AID 2283028); conditions: primary human bronchial epithelial cells;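 on AC50: fitted both ways so AC50 may mark signal gain or loss versus DMSO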
Method in brief: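 Human bronchial epithelial primary cells in confluent culture, 24 h after chemical dosing; total protein by 0.1% SRB staining after 10% TCA fixation, read at 560 nm. Bidirectional fitting versus DMSO baseline.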

[9] = read-out: Thrombomodulin, THBD (gene 7056); experiment: BSK_3C_Thrombomodulin: BioMAP Diversity Plus: 3C Assay for Thrombomodulin Biomarker Activity (AID 2283029); conditions: primary human endothelial cells (HUVEC); actives raise or lower the signal
Method in brief: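 Primary human umbilical vein endothelial cells (3C system) were exposed to chemical for 24 h, then thrombomodulin levels were measured by ELISA. Activity was fitted bidirectionally against the DMSO negative control as baseline.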

[10] = read-out: Urokinase-type plasminogen activator receptor (uPAR), PLAUR (gene 5329); experiment: BSK_4H_uPAR: BioMAP Diversity Plus: 4H Assay for Urokinase-type plasminogen activator receptor (uPAR) Biomarker Activity (AID 2283030); conditions: primary human endothelial cells (HUVEC); actives raise or lower the signal
Method in brief: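 Human umbilical vein endothelial cells in the 4H system, 24 h after chemical dosing. Cell-surface uPAR measured by ELISA, fitted in both directions versus DMSO; cytotoxicity checked by SRB total protein in parallel cultures.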

[11] = read-out: Vascular endothelial growth factor receptor 2 (Homo sapiens) (UniProt P35968); experiment: BSK_4H_VEGFRII: BioMAP Diversity Plus: 4H Assay for Vascular endothelial growth factor receptor 2 (VEGFR2) Biomarker Activity (AID 2283031); conditions: primary human endothelial cells (HUVEC); actives raise or lower the signal
Method in brief: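 Primary human umbilical vein endothelial cells (4H system), 24 h exposure; cell-surface VEGFR2 measured by ELISA. Bidirectional fitting versus DMSO; cytotoxicity checked in parallel by SRB total-protein staining.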

[12] = read-out: Human Leukocyte Antigen - DR isotype (HLADR), HLA-DRA (gene 3122); experiment: BSK_BE3C_HLADR: BioMAP Diversity Plus: BE3C Assay for Human Leukocyte Antigen - DR isotype (HLADR) Biomarker Activity (AID 2283032); conditions: primary human bronchial epithelial cells; actives raise or lower the signal
Method in brief: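 Human primary bronchial epithelial cells in the BE3C system were exposed to chemicals for 24 h, after which HLA-DR levels were quantified by ELISA. Activity was fitted bidirectionally, gain or loss of signal, against DMSO as negative control and baseline.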

[13] = read-out: Vascular cell adhesion molecule 1 (VCAM1), VCAM1 (gene 7412); experiment: BSK_4H_VCAM1: BioMAP Diversity Plus: 4H Assay for Vascular cell adhesion molecule 1 (VCAM1) Biomarker Activity (AID 2283033); conditions: primary human endothelial cells (HUVEC); actives raise or lower the signal
Method in brief: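 Primary human umbilical vein endothelial cells were exposed to chemicals for 24 h, after which VCAM-1 was quantified by ELISA. Responses were fitted bidirectionally against DMSO as negative control and activity baseline.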

[14] = read-out: Interferon-gamma inducible Protein 10 (IP10), CXCL10 (gene 3627); experiment: BSK_BE3C_IP10: BioMAP Diversity Plus: BE3C Assay for Interferon-gamma inducible Protein 10 (IP10) Biomarker Activity (AID 2283034); conditions: primary human bronchial epithelial cells; actives raise or lower the signal
Method in brief: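 Human primary bronchial epithelial cells were exposed to chemicals for 24 hours, after which IP-10 levels were measured by ELISA. Data were fitted bidirectionally against DMSO, which served as the negative control and activity baseline.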

[15] = read-out: Monokine induced gamma interferon (MIG), CXCL9 (gene 4283); experiment: BSK_BE3C_MIG: BioMAP Diversity Plus: BE3C Assay for Monokine induced gamma interferon (MIG) Biomarker Activity (AID 2283035); conditions: primary human bronchial epithelial cells; actives raise or lower the signal;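 further: MIG protein measured by ELISA in BE3C cultures after 24 h of dosing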
Method in brief: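 ELISA read-out of MIG in human lung bronchial epithelial primary cultures, 24 h post-dosing. Bidirectional curve fit vs DMSO baseline.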

[16] = read-out: Transforming growth factor beta 1 (TGFb1), TGFB1 (gene 7040); experiment: BSK_BE3C_TGFb1: BioMAP Diversity Plus: BE3C Assay for Transforming growth factor beta 1 (TGFb1) Biomarker Activity (AID 2283036); conditions: primary human bronchial epithelial cells; actives raise or lower the signal
Method in brief: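 Human primary bronchial epithelial cells (BE3C system) were dosed with chemical and TGF-b1 levels measured by ELISA at 24 h. Activity was fitted bidirectionally relative to DMSO negative control as baseline.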

[17] = read-out: Plasminogen activator inhibitor-1 (PAI1), SERPINE1 (gene 5054); experiment: BSK_BE3C_PAI1: BioMAP Diversity Plus: BE3C Assay for Plasminogen activator inhibitor-1 (PAI1) Biomarker Activity (AID 2283037); conditions: primary human bronchial epithelial cells; actives raise or lower the signal
Method in brief: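 Human primary bronchial epithelial cells were exposed to chemical for 24 h, then PAI-1 was quantified by ELISA. Activity was fitted bidirectionally relative to the DMSO negative control baseline.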

[18] = read-out: urokinase plasminogen activator (uPA), PLAU (gene 5328); experiment: BSK_BE3C_uPA: BioMAP Diversity Plus: BE3C Assay for urokinase plasminogen activator (uPA) Biomarker Activity (AID 2283038); conditions: primary human bronchial epithelial cells; actives raise or lower the signal
Method in brief: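 Primary human bronchial epithelial cells, uPA measured by ELISA 24 h after dosing. Bidirectional change relative to DMSO; cytotoxicity checked in parallel cultures by sulforhodamine B total-protein staining.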

[19] = read-out: Urokinase-type plasminogen activator receptor (uPAR), PLAUR (gene 5329); experiment: BSK_BE3C_uPAR: BioMAP Diversity Plus: BE3C Assay for Urokinase-type plasminogen activator receptor (uPAR) Biomarker Activity (AID 2283039); conditions: primary human bronchial epithelial cells; actives raise or lower the signal
Method in brief: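 Primary human bronchial epithelial cells were dosed with chemical and harvested 24 h later; uPAR was quantified by ELISA. Activity was fitted bidirectionally against DMSO as negative control and baseline.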

[20] = molecular target: human Vitamin D Receptor (VDR), VDR (gene 7421) (UniProt P11473); experiment: ATG_VDR_TRANS: Attagene TRANS-FACTORIAL HepG2 Assay for human Vitamin D Receptor (VDR) (AID 2283022; active means hit-call score of the fitted dose curve at least 0.9, where 1 is the maximum)
Method in brief: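 HepG2 cells were transiently transfected with GAL4-UAS reporter units and a chimeric VDR-Gal4 construct, then dosed for 24 hours. Reporter mRNA was quantified by RT-PCR, fluorescent labeling, HpaI digestion and capillary electrophoresis; gain of signal analysed vs DMSO.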

Measured: AC50

human Vitamin D Receptor (VDR), VDR (gene 7421), sequence (P11473 whole entry, looked up, the tested form may be a part): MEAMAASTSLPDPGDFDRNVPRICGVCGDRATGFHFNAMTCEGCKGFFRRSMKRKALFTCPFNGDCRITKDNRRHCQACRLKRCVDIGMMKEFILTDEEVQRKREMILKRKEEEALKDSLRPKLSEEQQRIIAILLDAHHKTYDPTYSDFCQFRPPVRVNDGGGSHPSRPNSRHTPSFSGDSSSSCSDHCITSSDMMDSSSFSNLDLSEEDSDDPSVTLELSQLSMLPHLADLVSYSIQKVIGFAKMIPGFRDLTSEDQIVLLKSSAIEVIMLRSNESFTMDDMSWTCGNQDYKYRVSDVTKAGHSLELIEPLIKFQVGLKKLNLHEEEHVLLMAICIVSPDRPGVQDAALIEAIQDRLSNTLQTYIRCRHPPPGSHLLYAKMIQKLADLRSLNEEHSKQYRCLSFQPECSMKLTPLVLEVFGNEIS

CNC(C)=O
not listed: [20]
inactive: all other assays above

CCCc1ccccc1
not listed: [5] | [13] | [14] | [19]
inactive: all other assays above

OC(O)(C(F)C(O)(O)C(F)(F)F)C(F)(F)F
active: [10] 20.5 µM
inactive: [1] | [2] | [20] | [3] | [4] | [6] | [7] | [8] | [9] | [10] | [11] | [12] | [14] | [15] | [17] | [18] | [19]

COc1cc2c(c(OC)c1OC)-c1ccc(OC)c(=O)cc1[C@@H](NC(C)=O)CC2
active: [3] 0.148 µM | [6] 0.293 µM | [7] 0.148 µM | [10] 0.148 µM | [12] 0.47 µM | [17] 0.148 µM
not listed: [5] | [13] | [19]
inactive: all other assays above

Cc1nc(-c2ccccn2)ncc1C(=O)Nn1cc(C)c2cc(F)ccc21
active: [3] 20 µM
not listed: [5] | [13] | [14] | [19]
inactive: all other assays above

Cn1cc[nH]c1=S
not listed: [14] | [19] | [20]
inactive: all other assays above

Cc1cccc(O)c1C
not listed: [19]
inactive: all other assays above

CCCCCCCCN(C)C
not listed: [5] | [14] | [19]
inactive: all other assays above

OCc1c[nH]c2ccccc12
active: [3] 11.5 µM | [4] 0.297 µM | [5] 37.5 µM | [12] 3.97 µM | [17] 0.0716 µM
not listed: [13] | [14] | [19]
inactive: all other assays above

OCCC(F)(F)C(F)(F)C(F)(F)C(F)(F)F
not listed: [5] | [13] | [14] | [16]
inactive: all other assays above

c1ccc2c(c1)-c1cccc3c1c-2cc1ccccc13
active: [4] 0.661 µM
not listed: [5] | [13] | [14] | [19]
inactive: all other assays above

CCCCCCCCCCCCCCCCOS(=O)(=O)O
active: [8] 16.6 µM | [12] 15.1 µM | [16] 16 µM | [17] 15.1 µM | [18] 15.7 µM | [19] 16.1 µM
not listed: [14]
inactive: all other assays above

c1ccc(C(O[C@@H]2CCCN(CCc3ccc4c(c3)OCO4)C2)c2ccccc2)cc1
active: [1] 25.9 µM | [3] 25.2 µM | [4] 26.8 µM | [5] 9.8 µM | [7] 25.4 µM | [10] 15.5 µM | [12] 20 µM | [13] 26.9 µM
not listed: [14] | [19] | [20]
inactive: all other assays above

C=CN1CCCC1=O
not listed: [5] | [14] | [19] | [20]
inactive: all other assays above

S=P(N1CC1)(N1CC1)N1CC1
not listed: [1] | [5]
inactive: all other assays above

Source: PubChem BioAssay (EPA / NIEHS)
